Experimental data as given in PubChem BioAssay AID1508622 (National Center for Advancing Translational Sciences (NCATS), 2021).
The source made the active and inactive calls. Entries that show only a call come without a potency. Calls come from the whole dose curve; as a rule, active = well fitted activation curve with a large enough effect; inconclusive = small, poorly fitted or top-dose-only effect; inactive = no such curve, though single readings can be large or run the other way.

Experiment: Confirmatory qHTS for Identification of Small Molecule Activators of Huntingtin-Antisense Promoter Activity
Conditions: HEK293 HTT-AS promoter firefly luciferase reporter, 24 h; series mostly up to 57.5 µM
Procedure, shortened: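 Activity normalized between vehicle control (0%) and zero RLU (-100%) from firefly luminescence (Dual-Glo). Compounds, up to 57.5 uM final, incubated 24 h at 37C on HEK293 reporter cells plated 24 h earlier.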
Potency is the fitted concentration of half-maximal effect.

Structure (SMILES)	Potency
COc1ccc(-c2nc(CSCC(=O)N3CCN(c4cc(Cl)ccc4C)CC3)c(C)o2)cc1	inactive
CCOc1ccc(CCNc2ncnc3onc(C)c23)cc1OCC	inactive
Cc1ccc(C)c(N2CCN(S(=O)(=O)c3cc(C(=O)Nc4ccccc4C(F)(F)F)ccc3F)CC2)c1	inactive
COc1ccc(CC(=O)Nc2ccc(-c3nc4ccccc4s3)cc2Cl)cc1OC	inactive
COc1ccc(C(=O)NCC(c2cccnc2)N2CCc3ccccc32)cc1 (stereo not drawn)	inactive
COc1ccc(NS(=O)(=O)c2ccc3c(c2)CCN3C(=O)C2CC2)cc1OC	inactive
COc1cc(OC)c(OC)cc1CN1CCc2nc(N3CCN(c4ncccn4)CC3)ncc2C1	inactive
CC(=O)N1CCCc2cc(S(=O)(=O)N(C)CC(=O)Nc3ccc(F)cc3Cl)ccc21	inactive
Cc1cc(N2CCCCC2)nc2ccc(NC(=O)/C=C/c3ccc(OC(C)C)cc3)cc12	inactive
O=C(NCCc1nc2ccccc2n1CCCOc1ccc(Cl)cc1)C1CCCCC1	inactive
CCOC(=O)c1cnc2ccc(OCC)cc2c1Nc1ccc(OCc2ccccc2Cl)cc1	inactive
COc1ccc(C(=O)Nc2cccc(-c3cn4ccsc4n3)c2)c(OC)c1	13.5 µM (active)
Cc1ccc(CSc2ncc(Cl)c(C(=O)NCCc3ccc(S(N)(=O)=O)cc3)n2)cc1	inactive
Cc1ccc(-c2[nH]c3ccccc3c2SCCNC(=O)c2ccc(S(=O)(=O)N(C)C)cc2)cc1	inactive
Cc1ccc(C(C)C)c(OCCn2cc(C(=O)c3ccco3)c3ccccc32)c1	inactive
CCOC(=O)c1ccc(C#Cc2ccc3c(c2)C(C)(C)CCS3)nc1	inactive
Cc1ccc(S(=O)(=O)N(CC(=O)NCCc2ccc(Cl)cc2)c2ccccc2C)cc1	inactive
Cc1cccc(NC(=O)Cn2c(=O)oc3cc(S(=O)(=O)N4CCCCCC4)ccc32)c1	inactive
COc1cc(C[C@@H](CO)[C@H](CO)Cc2ccc(O)c(OC)c2)ccc1O	inactive

Structure (SMILES)	Potency
O=C(Nc1ccc(Cl)c(Cl)c1)N(Cc1c[nH]c2ccccc12)C1CCCCC1	2.39 µM (active)
Cc1ccc(Cl)cc1N(C)C(=O)C1CCCN(c2ncnc3onc(-c4ccc(F)cc4)c23)C1 (stereo not drawn)	inactive
COC(=O)c1c(C)oc2ccc(N(C(=O)c3ccncc3)S(=O)(=O)c3cc(C)ccc3C)cc12	inactive
COc1ccc(Cl)cc1NC(=O)CSc1nccn1-c1ccc(Cl)cc1	inactive
CC(C)c1ccc(Nc2c(-c3ccccn3)nc3ccccn23)cc1	inactive
CCOCCCNC(=O)Nc1cc(C(=O)NCc2ccc(C(C)C)cc2)ccc1N1CCCC1	inactive
CCc1ccccc1-n1nnc(-c2nsc(NC(=O)c3ccc(C)c(C)c3)n2)c1C	inactive
CCCOc1ccccc1C(=O)N1CCC(c2nc3ccccc3s2)CC1	inactive
CCC(C(=O)NCCc1cc(OC)ccc1OC)n1nc(C)c2c(C)n(-c3ccccc3)nc2c1=O (stereo not drawn)	inactive
Cc1ccc(NC(=O)c2ccc(F)c(S(=O)(=O)N3CCc4ccccc4C3)c2)cc1F	inactive
Cc1ccc(C)c(-n2nnc(C(=O)Nc3ccc(Br)cc3)c2C)c1	inactive
Cc1cccc(N2CCN(C(=O)c3cccc(-n4c(C)nc5cccnc54)c3)CC2)c1C	inactive
COc1ccc(Nc2nc(-c3ccc(C)cc3)nc3ccccc23)c(OC)c1	inactive
CC(CNC(=O)c1ccc(CSc2nc3ccncc3n2Cc2ccc(F)cc2)cc1)c1ccccc1 (stereo not drawn)	inactive
COc1cccc(NC(=O)c2oc3ccc(S(=O)(=O)N4CCCCCC4)cc3c2C)c1	inactive
CCOC(=O)C1CCC(CN(Cc2ccccc2)S(=O)(=O)c2ccc(Cl)cc2)CC1 (stereo not drawn)	inactive
CCc1ccc(CNC(=O)c2cccc(-n3c(C)nc4cccnc43)c2)cc1	inactive
CCc1ccc(NC(=O)c2ccc(F)c(S(=O)(=O)N3CCc4ccccc4C3)c2)cc1	inactive
CC(=O)c1ccc(NC(=O)c2ccc(-c3nc(CSc4ccc(C)cc4)c(C)o3)cc2)cc1	inactive
